# Laboratory results taken from paper PMC4336329 (PLoS ONE, 2015).
# Screen size: about 310,000 compounds; about 14,000 (4.5%) showed an effect of 50% or more. The effect is printed as a negative number. The list comes from a sample in which strong results are over-represented; it also holds similar structures and randomly drawn compounds.
# Molecular target: human ether-à-go-go-related gene (hERG) potassium channel (human, UniProt Q12809)
# Assay: primary screen, population patch clamp on CHO cells stably expressing hERG; higher = less effect of the substance
# 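Also: peak tail current of the secondary pulse compared with the same well before compound.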
# human ether-à-go-go-related gene (hERG) potassium channel, sequence (Q12809 whole entry, looked up): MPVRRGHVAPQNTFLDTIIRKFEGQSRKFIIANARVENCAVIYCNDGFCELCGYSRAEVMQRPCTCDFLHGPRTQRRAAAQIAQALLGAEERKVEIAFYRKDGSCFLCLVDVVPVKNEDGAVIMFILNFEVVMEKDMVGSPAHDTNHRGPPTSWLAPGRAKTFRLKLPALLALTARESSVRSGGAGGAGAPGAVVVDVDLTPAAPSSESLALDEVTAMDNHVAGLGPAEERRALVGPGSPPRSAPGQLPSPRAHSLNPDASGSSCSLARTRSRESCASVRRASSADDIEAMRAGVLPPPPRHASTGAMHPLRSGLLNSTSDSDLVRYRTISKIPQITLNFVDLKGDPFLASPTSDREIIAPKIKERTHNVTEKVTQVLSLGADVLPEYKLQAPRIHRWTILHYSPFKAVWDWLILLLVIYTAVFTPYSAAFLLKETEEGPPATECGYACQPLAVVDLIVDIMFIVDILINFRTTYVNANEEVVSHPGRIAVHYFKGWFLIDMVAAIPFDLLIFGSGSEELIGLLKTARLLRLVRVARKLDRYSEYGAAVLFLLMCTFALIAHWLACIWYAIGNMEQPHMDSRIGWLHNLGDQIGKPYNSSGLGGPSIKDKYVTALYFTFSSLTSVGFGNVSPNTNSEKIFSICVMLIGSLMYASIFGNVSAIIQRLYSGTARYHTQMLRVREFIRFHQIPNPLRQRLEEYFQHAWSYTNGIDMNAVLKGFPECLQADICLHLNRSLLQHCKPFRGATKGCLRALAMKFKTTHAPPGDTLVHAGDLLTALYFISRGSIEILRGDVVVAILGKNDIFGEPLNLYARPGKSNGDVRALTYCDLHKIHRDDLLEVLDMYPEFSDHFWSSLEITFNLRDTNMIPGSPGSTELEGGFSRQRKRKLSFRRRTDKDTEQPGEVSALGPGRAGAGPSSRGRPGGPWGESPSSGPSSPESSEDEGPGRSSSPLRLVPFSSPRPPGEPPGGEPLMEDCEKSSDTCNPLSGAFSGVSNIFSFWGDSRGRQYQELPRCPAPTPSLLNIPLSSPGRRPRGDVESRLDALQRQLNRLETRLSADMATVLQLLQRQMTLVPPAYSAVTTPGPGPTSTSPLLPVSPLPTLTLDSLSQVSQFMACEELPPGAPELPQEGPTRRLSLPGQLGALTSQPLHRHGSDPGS
row,SMILES,"hERG current change (%, negative = inhibition) at 10uM [%]"
1,Cl.O=C(CCN1CCCC1)Nc1ccc(Br)cc1,-15.7
2,Cc1noc(C)c1C(=O)NC(C)C1CCCO1 (centres unmarked),3.08
3,Cc1ccc(S(=O)(=O)Oc2ccc(C(c3c(C)[nH][nH]c3=O)c3c(C)[nH][nH]c3=O)cc2)cc1,-1.83
4,Cl.O[Si](CCCN1CCCCC1)(c1ccc(F)cc1)C1CCCCC1 (centres unmarked),-54.3
5,COc1ccc(N2CCN(c3nc(=S)n(-c4ccccc4)c(C)c3C(C)=O)CC2)cc1,-9.97
6,C/C(=C/c1ccccc1)C(=O)N1CC(C)OC(C)C1 (centres unmarked),11.7
7,O=C(CSc1nnc(-c2ccc(F)cc2)o1)N1CCN(C(=O)c2ccco2)CC1,-38.4
8,CCOc1ccccc1Nc1nnc(SC(C)C(=O)Nc2nc(-c3ccccc3)cs2)s1 (centres unmarked),1.46
9,Cc1ccc(N(Cc2ccccc2)C(=O)c2ccc(F)c(S(=O)(=O)N3CCOCC3)c2)cc1,-82.7
10,C/C(N)=C(/C#N)C(=O)CSc1nc2ccccc2c(=O)n1CCCOC(C)C,-21.2
11,O=C(CSc1ccc(Br)cc1)N1CCN(C(=O)c2ccco2)CC1,-62.4
12,COc1ccc(C(c2nnnn2Cc2cccs2)N2CCN(c3ccccc3)CC2)cc1OC (centres unmarked),-63.5
13,CCN(CC(=O)NCc1cccs1)S(=O)(=O)c1c(F)cccc1F,0.594
14,O=C(CSc1ncccn1)NNC(=O)c1ccccc1,-4.48
15,CN(C)c1ccc(C(CNC(=O)c2ccccc2F)c2c[nH]c3ccccc23)cc1 (centres unmarked),-8.6
16,OCCC1CN(Cc2ccsc2)CCN1C1CCCC1 (centres unmarked),-9.06
17,C/C(=N/NS(=O)(=O)c1cccc([N+](=O)[O-])c1)c1c[nH]c2ccccc12,13
18,O=C(NCc1ccccc1)C(c1ccc(F)cc1)N(Cc1ccco1)C(=O)c1ccccn1 (centres unmarked),-24.4
19,CCn1c(NN=O)nc2ccccc21,15.6
20,CC(C)N(CCCNC(=O)C1CCN(C(=O)c2cc3sccc3n2C)CC1)Cc1ccccc1,-23.2
21,CNC(=O)c1ccccc1NC(=O)c1cccc(S(=O)(=O)N2CCCCC2)c1,-51.1
22,CC1CCC(C(C)C)C(OC(=O)COC(=O)c2ccc(N)cc2)C1 (centres unmarked),6.47
23,COCCNC(=S)Nc1ccc2nc(N3CCCC3)cc(C)c2c1,-71.6

row,SMILES,"hERG current change (%, negative = inhibition) at 10uM [%]"
1,COc1c2c(cc3c1C(CC(O)Cc1ccccc1)N(C)CC3)OCO2 (centres unmarked),-61.3
2,CSCCC(NC(=O)COc1ccccc1)C(=O)Nc1ccc(C)cc1 (centres unmarked),-3.07
3,COc1ccc(CCNCC2C(Oc3ccc(Cl)cc3)C(=O)N2c2ccccc2C)cc1OC.Cl (centres unmarked),-41
4,O=C(NCc1cccs1)C1CCN(S(=O)(=O)c2cccs2)CC1,-32.1
5,O=C(NC1CCN(Cc2ccc(Cl)c(Cl)c2)CC1)c1ccccc1,-18.3
6,Cc1ccc(/C=N/NC(=O)C(NC(=O)c2ccccc2)c2n[nH]c(=O)c3ccccc23)cc1 (centres unmarked),-2.54
7,Fc1ccc(CSc2ccc3nnc(-c4cccnc4)n3n2)cc1,-71.5
8,O=C(NCCN1CCN(C(=O)c2cccs2)CC1)C(=O)Nc1ccc(Br)cc1,-73.7
9,Cc1ccc2sc(N(CCCN(C)C)C(=O)c3nc4ccccc4s3)nc2c1C.Cl,3.59
10,Cc1nccn1CC(=O)N/N=C/c1cc(Br)cs1,6.58
11,Cc1cccc(N2CCN(C(=O)CCS(=O)(=O)c3ccc4c(c3)oc(=O)n4C)CC2)c1C,-51.2
12,COc1ccc(NC(=O)N2CCc3ccccc3C2)cc1OC,11.3
13,COc1ccc(-c2c(C)oc3c(CN4CCCCC4C)c(O)ccc3c2=O)cc1 (centres unmarked),-16.6
14,O=C(O)c1ccc(COCC(F)(F)C(F)F)o1,16
15,CN(C)S(=O)(=O)c1ccc(Cl)c(NC(=O)CN2CCCCCC2)c1,-24.6
16,CN(C(=O)COc1cc(=O)n(C)c2ccccc12)c1ccc(Cl)cc1,-29.2
17,CSc1ccc(CN2CCN(C(=O)c3ccncc3)CC2)cc1,-21.4
18,CCN(C(=O)CSc1nc2ccccc2c(=O)n1-c1ccc(C)cc1)C1CCS(=O)(=O)C1 (centres unmarked),-11.6
19,COc1ccc2c(c1OC)C(C1c3c(cc4c(c3OC)OCO4)CCN1C)OC2=O (centres unmarked),-7.14
20,CN1CCN(c2oc(Cc3cccc4ccccc34)nc2C#N)CC1,-9.75
21,O=C(CSc1ccc([N+](=O)[O-])cn1)Nc1ccc(N2CCOCC2)c(Cl)c1,-33.2
22,COc1ccc(-c2[nH]ncc2CN2CCC(N3CCSCC3)CC2)cc1F,-22.5
23,CCN(C(=O)COC(=O)CNC(=O)c1ccc(C)s1)c1ccccc1,16.5

row,SMILES,"hERG current change (%, negative = inhibition) at 10uM [%]"
1,Cc1ccc2nc(-c3ccc(-c4cccc(Cl)c4)cc3)c(NCc3ccccc3)n2c1.O=C(O)C(F)(F)F,-1.52
2,O=[N+]([O-])c1cccc(-c2nc3ccc([N+](=O)[O-])cc3[nH]2)c1,8.34
3,Cl.c1ccc2c(c1)oc1c(Nc3ccc(CN4CCOCC4)cc3)ncnc12,-62
4,Cc1nn(-c2ccccc2)c(Cl)c1/C=N\NC(=O)c1cnccn1,-5
5,Cc1cc(C)n2cc(CSc3nnc(-c4ccccc4)o3)nc2n1,-38.3
6,CCCCn1c(=O)n(C)c(=O)c2c3c(sc21)COC(C)(C)C3,-11.1
7,CCOc1ccc2nc(N(CCN(CC)CC)C(=O)c3cccc([N+](=O)[O-])c3)sc2c1.Cl,-59.5
8,O=[N+]([O-])c1cccc(-c2ccc(SCc3cccnc3)nn2)c1,-55
9,CCOc1cccc(N2C(=O)CC(N3CCN(c4nc5ccccc5s4)CC3)C2=O)c1 (centres unmarked),5.09
10,Cc1cc(C)n2nc(C(=O)N3CCN(c4ccc([N+](=O)[O-])cc4)CC3)nc2n1,-71.4
11,Cc1cc(Cl)c(S(=O)(=O)N2CCCCCC2)cc1OCC(=O)NC1CCCCC1,-18.6
12,N#Cc1ccccc1OCCCN1CCC(Cc2ccccc2)CC1.O=C(O)C(=O)O,-80
13,Cc1sc(NC(=O)c2sc3nc4c(C)cccc4cc3c2N)c(C#N)c1C,8.29
14,CCC(C)CCN1CCN=C1Nc1ccccc1 (centres unmarked),-1.89
15,O=Cc1c(Cl)cccc1Cl,13.9
16,CCOc1cc(NS(C)(=O)=O)c(OCC)cc1NC(=O)c1cccs1,-15.8
17,Cc1ccc2c(c1)c1nnc(SCC(=O)N3CCN(c4ccc(F)cc4)CC3)nc1n2CC(=O)O,-63.1
18,CC(=O)c1ccc(S(=O)(=O)N(C)C(C)CCc2ccco2)cc1 (centres unmarked),-6.81
19,CSc1ccc2c(c1)C(N1CCN(C)CC1)Cc1ccccc1S2.O=C([O-])/C=C\C(=O)[O-] (centres unmarked),-65.2
20,N#CC1=C(Nc2ccccc2)SC=C(c2ccc(Br)cc2)N=C1N1CCOCC1,-64.7
21,Cc1cccn2c(=O)c3cc(S(=O)(=O)c4ccccc4)c(=N)n(Cc4cccnc4)c3nc12,-66.1
22,CCOC(=O)C1CCCN(c2c(N3CCOCC3)c(=O)c2=O)C1 (centres unmarked),-0.407
23,COc1ccc(S(=O)(=O)N2CCC(C(=O)N3CCc4ccccc4C3)CC2)cc1OC,-27.4

row,SMILES,"hERG current change (%, negative = inhibition) at 10uM [%]"
1,CCN1C(=O)C(O)(CC(=O)/C=C/C=C/c2ccccc2)c2ccccc21 (centres unmarked),-0.629
2,O=C(CN1C(=O)CC(c2ccco2)Sc2ccccc21)Nc1ccccc1F (centres unmarked),-39.3
3,CCn1c(=N)n(CC(O)COc2cccc(C)c2)c2ccccc21.Cl (centres unmarked),-58.6
4,CCCCCC(=O)Nc1ccc(-c2csc(C)n2)cc1,18.7
5,O=C(CCCC(=O)OCC(F)(F)C(F)F)Nc1ccccc1F,14.8
6,CC(=O)c1cc(C(=O)N2CCCC(C(=O)c3ccc(Cl)cc3)C2)cs1 (centres unmarked),-31.9
7,Cc1cccc(NC(=O)c2sc3nc4c(c(-c5ccco5)c3c2N)CCC4)c1,-3.19
8,Cc1ccc(-c2nnc3ccc(SCC(=O)NCc4ccco4)nn23)cc1,-6.59
9,CCN1CCN(c2ccc(NC(=O)c3cc(S(=O)(=O)N4CCCC4)ccc3Cl)cc2)CC1,-27.7
10,Cc1cc(C)c2nc(C)cc(N/N=C/c3ccc(O)cc3)c2c1,-33.7
11,CN1CCc2c(sc3c2C(=O)NC(c2ccccn2)N3)C1 (centres unmarked),-1.35
12,COc1ccc2[nH]cc(CCNS(=O)(=O)c3ccc(F)cc3)c2c1,4.05
13,O=C(COC(=O)c1cc(Cl)ccc1O)NC(=O)NCc1ccccc1,4.6
14,O=C(NC1CCCC1)C(c1ccncc1)N(C(=O)c1ccco1)c1ccc(Cl)cc1 (centres unmarked),-4.59
15,COc1ccc(C)cc1NC(=O)COCC(=O)O,-8.48
16,CC(C)CC1c2[nH]c3ccccc3c2CCN1C(=O)c1cnccn1 (centres unmarked),3.61
17,NC(=O)c1ccc(Oc2ccc(Cl)cc2)c([N+](=O)[O-])c1,12.6
18,COc1ccc(OCc2csc(N)n2)cc1,39.4
19,O=C(NCc1ccccc1Cl)C1CCN(c2ncnc3c2nc2n3CCCCC2)CC1,-30.9
20,COc1ccc(S(=O)(=O)NNC(=O)Nc2ccc(C)cc2C)c(OC)c1,-1.37
21,CCOC(=O)C1(Cc2cccc(OC)c2)CCCN(C(=O)c2cc(C)oc2C)C1 (centres unmarked),-6.37
22,Cn1c(=O)[nH]c(=O)c2c1nc(NC1CCCC1)n2Cc1ccccc1,15.8
23,CC(=O)N1CCN(c2ccc(NC(=O)c3cccc(Cl)c3)cc2)CC1,-7.02
